BoNT A protease = BoNT A light chain protease inhibition; multiplex microsphere protease substrate cleavage, flow cytometry; actives 0.17% (n = 360,000); inhibition, % at 10 µM; AID 588499; further: plate controls were buffer without enzyme for full effect and enzyme alone for no effect
Autofluor counter = counter-screen for toxin protease inhibitors: compound fluorescence; compound autofluorescence counterscreen, microsphere flow cytometry; hits give high values; fluorescence intensity (test concentration not listed); actives 3.1% (n = 360,000); AID 624483; in the data active means fluorescence intensity above about 16000; inconclusive means no clear call, values can overlap the other calls
Anthrax LF inh2 = blocks Bacillus anthracis lethal factor protease. multiplex microsphere protease cleavage assay, LF. actives 0.12% (n = 360,000). AID 588501. P15917. inhibition, % at 10 µM; further: plate controls were buffer without enzyme for full effect and enzyme alone for no effect
Target sequence (P15917 whole entry, looked up): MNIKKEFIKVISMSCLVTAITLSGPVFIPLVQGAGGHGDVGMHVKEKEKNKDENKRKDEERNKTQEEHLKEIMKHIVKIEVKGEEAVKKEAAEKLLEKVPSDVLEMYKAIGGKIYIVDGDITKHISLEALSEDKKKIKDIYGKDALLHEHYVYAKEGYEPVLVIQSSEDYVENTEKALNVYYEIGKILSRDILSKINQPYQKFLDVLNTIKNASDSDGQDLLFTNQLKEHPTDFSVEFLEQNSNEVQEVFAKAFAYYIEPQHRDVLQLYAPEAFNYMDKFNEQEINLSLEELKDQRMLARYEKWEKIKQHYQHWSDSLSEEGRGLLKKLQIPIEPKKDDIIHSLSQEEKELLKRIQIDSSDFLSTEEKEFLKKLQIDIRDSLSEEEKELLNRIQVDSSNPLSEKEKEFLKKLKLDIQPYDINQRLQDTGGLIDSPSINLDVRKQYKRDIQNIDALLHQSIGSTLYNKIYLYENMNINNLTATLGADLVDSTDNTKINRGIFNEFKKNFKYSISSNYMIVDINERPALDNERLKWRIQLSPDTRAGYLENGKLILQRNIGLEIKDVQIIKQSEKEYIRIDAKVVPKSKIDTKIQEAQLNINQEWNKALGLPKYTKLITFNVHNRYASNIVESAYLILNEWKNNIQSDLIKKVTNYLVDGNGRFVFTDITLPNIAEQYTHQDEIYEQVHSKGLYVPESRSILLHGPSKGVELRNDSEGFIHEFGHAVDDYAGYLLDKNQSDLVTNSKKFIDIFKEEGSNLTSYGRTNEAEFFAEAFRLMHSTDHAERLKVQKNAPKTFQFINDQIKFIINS
BoNT F protease = blocks Botulinum neurotoxin F light chain protease; Multiplex microsphere protease cleavage assay, flow cytometry; actives 0.22% (n = 360,000); inhibition, % at 10 µM; in the data active means inhibition above about 35%, passing the limit was not always enough; inconclusive means no clear call, values can overlap the other calls; further: plate controls were buffer without enzyme for full effect and enzyme alone for no effect
An asterisk follows results filed as active; ? = inconclusive. This is a sample that favours compounds with a hit; in the whole collection about 3.5% have one here. Unless noted, no stated cut-off is given here; in the data, active means inhibition above about 30%; inconclusive means no clear call, values can overlap the other calls; inactive means below that.

SMILES | BoNT A protease | Autofluor counter | Anthrax LF inh2 | BoNT F protease
NC(=O)c1nsc(C(=O)N(Cc2ccc(F)cc2)C(C(=O)NC2CCCC2)c2ccco2)c1N (stereo not drawn) | 3.7 | 3733 | -0.2 | 8.9
Cc1[nH]c2ccccc2c1C(=O)C(C)OC(=O)c1ccccc1NCCO (stereo not drawn) | -5.7 | ? | -4.6 | -13.0
COc1ccc(Cl)cc1NC(=O)N1CCN(C2CCCCC2)CC1 | ? | 20816* | -1.8 | -3.0
Cc1ccc(S(=O)(=O)NCC(=O)N2CCCC2)cc1 | ? | 16845* | 1.7 | -1.9
O=C(/C=C/c1ccccc1)CCN1CCCCC1 | 0.3 | 3860 | 14.7 | -6.9
CCCNC(=O)c1ccccc1NC(=O)COc1ccc(OC)cc1 | -1.2 | 19742* | -0.5 | -0.2
Cc1ccc2[nH]c(=O)c(CN(CC3CCCO3)S(=O)(=O)c3c(C)ccc4nsnc34)cc2c1 (stereo not drawn) | ? | 19816* | -6.0 | 4.5
COc1ccc(-n2nnnc2SCC(=O)Nc2ccc(OC)cc2OC)cc1 | -3.7 | 3763 | -13.8 | ?
O=C(CSc1ccccc1)Nc1nnc(C2CC2)s1 | -1.2 | 5833 | 1.8 | -6.1
C=CCn1c(Cc2cccs2)nnc1SCC(=O)c1ccc(F)cc1 | -1.3 | 9208 | -6.3 | -17.0
Nc1nnc(SCc2ccc(F)cc2Cl)s1 | 6.7 | 21708* | 1.9 | 6.6
CCCCCc1nnc(N)s1 | -1.0 | 16328* | -4.2 | -1.2
Cc1occc1C(=O)N1CCCC(N2CCN(c3cccc(Cl)c3)CC2)C1 (stereo not drawn) | -1.0 | 4384 | -7.2 | -6.0
Cc1ccc(-c2noc(CCCN3C(=O)c4ccccc4C3=O)n2)cc1 | 1.8 | ? | -3.9 | -5.8
CCN(CC)S(=O)(=O)c1cc(NC(=O)C(=O)c2c(-c3ccccc3)cc3ccccn23)ccc1C | -3.7 | 25900* | -3.0 | -10.2
Cc1cc(C(=O)CSc2nnc(-c3ccncc3)n2-c2ccccc2)c(C)n1C | 0.0 | 5848 | -21.3 | -4.6
Cc1ccc(F)cc1NC(=O)C1CCCN(c2ncccn2)C1 (stereo not drawn) | -0.2 | 20027* | -2.3 | -1.5
CCc1nc2cc(Cl)c(Cl)cc2[nH]1 | ? | 23720* | -0.8 | 1.3
O=C(Cc1cccs1)N1CCC2(CC1)OCCO2 | -1.9 | 20223* | -0.5 | -0.9
Cc1ncc(C(O)c2ccccc2)n1Cc1ccccc1 (stereo not drawn) | -0.3 | 3954 | -0.7 | 5.3
O=C(N/N=C/c1ccco1)c1ccncc1 | -1.8 | 24013* | 0.4 | -1.3
COC(=O)c1ccccc1NC(=S)NC(=O)COc1ccc(C(C)C)cc1 | 0.0 | 2006 | 1.6 | 0.7
COc1ccc(N(CC(=O)N/N=C/c2ccc(-c3ccc([N+](=O)[O-])cc3)o2)S(=O)(=O)c2ccc(C)cc2)cc1Cl | 55.5* | 2649 | 44.2* | 42.2*
O=C(O)c1cc(S(=O)(=O)N2CCCCC2)ccc1F | -2.9 | 21594* | -2.0 | -4.1
Cc1c(C(=O)Nc2ccncc2)oc2c1C(=O)CC(C)(C)C2 | ? | 19786* | 0.9 | 5.3
SMILES | BoNT A protease | Autofluor counter | Anthrax LF inh2 | BoNT F protease
CCN1CCN(C(=O)NCc2ccccc2)CC1 | -0.8 | 4605 | 2.8 | 5.5
COc1ccc(C(=O)N[C@H](C(=O)Nc2cccc(S(=O)(=O)N3CCOCC3)c2)C(C)C)cc1 | -0.3 | 2953 | -5.9 | -3.7
Oc1c(Cl)cc(Cl)cc1/C=N/Nc1ncc(Br)cn1 | 0.4 | 2129 | 0.5 | -1.1
CCOc1ccccc1-n1c(SCC(N)=O)nnc1-c1ccc(O)cc1 | 2.4 | 19710* | -1.4 | 3.6
Cc1ccc(NC(=O)CSc2nnc(C)n2C2CC2)cc1S(=O)(=O)N1CCOCC1 | -4.6 | ? | -4.1 | -15.0
O=C(CCCn1c(=S)[nH]c2cc3c(cc2c1=O)OCO3)NC1CC1 | -0.8 | 22975* | -1.4 | -2.4
COC(=O)c1ccc(CSc2nc3ccc(S(=O)(=O)N4CCOCC4)cc3[nH]2)cc1 | -0.3 | 2531 | 2.6 | -5.5
CCOC(=O)N1CCN(C(=O)CN(Cc2ccc(Cl)cc2)S(=O)(=O)c2ccccc2)CC1 | -0.8 | 24155* | -1.9 | -3.6
COc1cc(-c2noc(CCCC(=O)NCc3ccco3)n2)cc(OC)c1OC | 3.5 | 21043* | 0.6 | 5.5
CC1CN(c2nc3c(c(=O)n(C)c(=O)n3C)n2Cc2c(F)cccc2Cl)CC(C)O1 (stereo not drawn) | 3.8 | 18917* | -2.2 | 6.0

Compound activity from PubChem BioAssay.
